Assay outcomes (PubChem)
PAFAH1B2 inh: PAFAH1B2 (human) inhibition | P68402 | recombinant PAFAH1B2, FP-rhodamine activity probe, fluorescence polarization | inhibition, % at 3.39 µM | 340,000 tested, 1.2% active;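 active = inhibition above the mean of all tested compounds plus 3 SD, cut at about 24% in these data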;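 note: 0% = enzyme with DMSO and 100% = wells lacking PAFAH1B2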
pPAFAH FP inh: pPAFAH (human) enzyme inhibition; 330,000 tested, 1.5% active; recombinant pPAFAH, FP-rhodamine probe fluorescence polarization; inhibition, % at 3.39 µM;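 active = inhibition above the mean inhibition across the screen plus 3 SD, cut at about 25% in these data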;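 note: inhibitors block binding of the rhodamine activity-based probe so polarization drops; 0% = enzyme with DMSO and 100% = wells lacking pPAFAH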
PP5 inh: PP5 (human) phosphatase inhibition; inhibition, % at 6.7 µM; 320,000 tested, 0.18% active; AID 1987; purified PP5c, OMFP substrate fluorescence; P53041;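 active = inhibition above the campaign's mean inhibition across all tested compounds plus 3 SD, cut at about 9.5% in these data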;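 note: 0% = DMSO only and 100% = 100 µM cantharidin control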
Target sequence (P53041 whole entry, looked up): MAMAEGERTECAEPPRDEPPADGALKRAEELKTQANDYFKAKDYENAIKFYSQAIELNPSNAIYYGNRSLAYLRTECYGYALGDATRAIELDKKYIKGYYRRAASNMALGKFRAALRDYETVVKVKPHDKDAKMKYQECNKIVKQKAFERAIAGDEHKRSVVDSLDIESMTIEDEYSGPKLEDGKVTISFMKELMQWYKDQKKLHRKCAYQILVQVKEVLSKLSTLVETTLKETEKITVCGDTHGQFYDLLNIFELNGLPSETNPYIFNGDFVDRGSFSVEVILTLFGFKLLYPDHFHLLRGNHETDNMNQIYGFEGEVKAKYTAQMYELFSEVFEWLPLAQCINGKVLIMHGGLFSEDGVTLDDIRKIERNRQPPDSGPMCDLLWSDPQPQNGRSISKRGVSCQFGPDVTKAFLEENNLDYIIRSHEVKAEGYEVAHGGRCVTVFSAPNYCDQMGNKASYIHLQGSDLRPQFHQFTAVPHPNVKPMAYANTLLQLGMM
PAFAH2 FP inh: inhibitors of human PAFAH2 | inhibition, % at 3.39 µM | recombinant PAFAH2, FP-rhodamine activity probe, fluorescence polarization | AID 492956 | 340,000 tested, 0.99% active;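 active = inhibition above the mean over all tested compounds plus 3 SD, cut at about 30% in these data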;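 note: inhibitors block probe labeling of enzyme so polarization drops; 0% = enzyme with DMSO and 100% = wells lacking PAFAH2 protein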
PAFAH1B3 inh: inhibitors of human PAFAH1B3; recombinant PAFAH1B3, FP-rhodamine probe, fluorescence polarization; inhibition, % at 3.39 µM; 340,000 tested, 0.28% active; AID 492972;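 active = inhibition above the screen-wide average of all tested compounds plus 3 SD, cut at about 25% in these data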;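 note: 0% = enzyme with DMSO only and 100% = wells lacking PAFAH1B3 protein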
PP1 counter: blocks human PP1-alpha phosphatase, a PP5 counter-screen. P62136. purified PP1alpha, OMFP fluorescence. inhibition, % at 6.7 µM. 320,000 tested, 0.9% active. AID 2235;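 active = inhibition above the mean inhibition of all tested compounds plus 3 SD, computed separately for each screening campaign, cut at about 15% in these data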
PP1 confirm: confirmation of human PP1 phosphatase inhibitors | purified PP1alpha, OMFP substrate fluorescence | shares compounds with PP1 counter | 1,900 tested, 52% active | inhibition, % at 6.7 µM;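 active = mean PP1 inhibition above a set limit taken from the earlier primary screen, cut at about 15% in these data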
PP5 inh counter: PP5 phosphatase inhibition, counter-screen for PP1 inhibitors; shares compounds with PP1 counter; purified PP5c, OMFP fluorescence; inhibition, % at 6.7 µM; 1,900 tested, 4% active;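 active = mean PP5 inhibition over triplicate wells above about 9.5% taken from the earlier PP1 screen, limit read from the data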
pPAFAH confirm: confirmation of human plasma PAF acetylhydrolase (pPAFAH) inhibitors; recombinant pPAFAH, FP-Rh probe fluorescence polarization; AID 463230; shares compounds with pPAFAH FP inh; 2,300 tested, 72% active; inhibition, % at 3.39 µM;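 active = mean inhibition of the triplicate above the hit cutoff set for the earlier primary screen, cut at about 25% in these data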;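 note: 0% = enzyme with DMSO and 100% = wells lacking pPAFAH enzyme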
PAFAH1B3 conf FP: confirmation of human PAFAH1B3 inhibitors; shares compounds with PAFAH1B3 inh; recombinant PAFAH1B3, FP-Rh activity-based probe, fluorescence polarization; inhibition, % at 3.39 µM; 390 tested, 30% active; AID 493032;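 active = average inhibition over triplicate runs above the hit cutoff set in the earlier primary screen, cut at about 25% in these data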;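 note: 0% = enzyme with DMSO and 100% = wells lacking PAFAH1B3 protein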
* = called active by the depositor; nt = not tested or not shown. Only some compounds are listed: those with a hit (about 3.4% of all), similar ones and a draw of the others.

SMILES	PAFAH1B2 inh	pPAFAH FP inh	PP5 inh	PAFAH2 FP inh	PAFAH1B3 inh	PP1 counter	PP1 confirm	PP5 inh counter	others
CSc1nnc([C@@H](N)Cc2c[nH]c3ccccc23)o1	0	7	-1	1	4	2	nt	nt
O=C(O)CC1OCC=C2CN3CCC45c6ccccc6NC4C1C2CC35 (centres undefined)	-1	-8	0	2	0	-1	nt	nt
C[C@@]12C(=O)OC(=O)[C@]1(C)C1CCC2O1	1	1	94*	-2	3	95*	93*	93*
O=C(Nc1ccc(Cl)cc1)N1CC1	6	nt	nt	-8	10	nt	nt	nt
C=CCN1CC[C@]23c4c5ccc(O)c4OC2C(O)C=CC3[C@H]1C5 (some centres undefined)	5	1	nt	2	8	nt	nt	nt
CN(C)C(=O)Oc1c(Cl)cc(Cl)c2cccnc12	2	6	0	0	5	-3	nt	nt
COc1cc(N2CCOCC2)ccc1/C=C1\C(=O)NC(=O)N(Cc2ccc3c(c2)OCO3)C1=O	1	10	-1	2	9	-4	nt	nt
COc1cc(/C=C2\C(=O)NC(=O)N(c3ccccc3)C2=O)c([N+](=O)[O-])cc1OC	3	nt	nt	7	5	nt	nt	nt
O=C1/C(=C\c2ccc(Cl)cc2Cl)N2CCC1CC2	nt	1	2	nt	nt	-7	nt	nt
c1cncc(C2Nc3cccc4cccc(c34)N2)c1	2	8	1	-1	36*	23*	-5	-1	PAFAH1B3 conf FP=12
COc1ccc(NC(=O)C2C3CCC(O3)C2C(=O)O)c(OC)c1 (centres undefined)	-1	0	76*	9	7	75*	29*	46*
COc1ccc(OC)c(CC(=O)O)c1	1	1	-4	3	2	-3	nt	nt
CN(C)C1C(=O)C(C(N)=O)=C(O)C2(O)C(=O)C3=C(O)c4c(O)cccc4C(C)(O)C3C(O)C12 (centres undefined)	10	73*	4	26	26*	33*	-4	-4	pPAFAH confirm=7
O=C(O)CC1OCC=C2CN3CCC45C6=CC(=O)C(=O)C([N+](=O)[O-])=C6NC4C1C2CC35 (centres undefined)	10	5	21*	9	72*	33*	53*	2	PAFAH1B3 conf FP=9
COc1ccc(OC)c(N2C(=O)NC(=O)/C(=C/c3ccc([N+](=O)[O-])s3)C2=O)c1	55*	62*	2	66*	69*	0	nt	nt	pPAFAH confirm=58*
CN(C)C(=O)Oc1noc2cc(Cl)ccc12	0	43*	1	41*	2	-7	nt	nt	pPAFAH confirm=52*
O=C(O)C1C2CCC(O2)C1C(=O)NC1CCCCC1 (centres undefined)	4	5	76*	-7	0	73*	48*	56*
NC(N)=N/N=C/c1ccc(N(c2ccccc2)c2ccccc2)cc1	9	11	6	6	12	38*	25*	-3
O=C(O)C1C2CCC(O2)C1C(=O)Nc1ccc(Cl)cc1 (centres undefined)	nt	0	69*	nt	nt	63*	18*	26*
O=[N+]([O-])c1cc(O)c(O)c([N+](=O)[O-])c1	16	37*	2	37*	16	4	nt	nt	pPAFAH confirm=70*
CC1(c2ccc(Cl)cc2Cl)OCC(Cn2cncn2)O1 (centres undefined)	3	0	1	1	4	-1	nt	nt
O=C(c1cc(C(=O)NCc2ccc(Cl)cc2)c(=O)n(Cc2ccc(Cl)cc2)c1)c1cc(F)ccc1O	-22	-10	5	-33	-28	4	nt	nt
Cc1ccc(C[n+]2c(-c3ccc(C)cc3)cc(-c3ccc(C)cc3)cc2-c2ccc(C)cc2)cc1	-1	-2	2	6	10	24*	-6	1
